In PubChem BioAssay (NCATS):
A number with no mark means an inactive call. Inconclusive results are not listed. Calls of active or inactive are those of the source. Unless noted, calls follow the shape of the dose curve; as a rule, active = well fitted curve in the direction sought with a large enough effect; inconclusive = small, poorly fitted or top-dose-only effect, or another doubt; inactive = no such curve, though single readings can be large; an effect the other way counts as inactive or inconclusive.

Experiments:
[1] = target: Lysosomal acid glucosylceramidase (Homo sapiens) (UniProt P04062); assay: Glucocerebrosidase-p2 (AID 348; in the data active = potency below about 10 µM; also: potency is read from the fitted curve at half-maximal effect); details: purified GBA, blue fluorogenic substrate, 40 min
Chain of Lysosomal acid glucosylceramidase (Homo sapiens) (P04062 whole entry, looked up): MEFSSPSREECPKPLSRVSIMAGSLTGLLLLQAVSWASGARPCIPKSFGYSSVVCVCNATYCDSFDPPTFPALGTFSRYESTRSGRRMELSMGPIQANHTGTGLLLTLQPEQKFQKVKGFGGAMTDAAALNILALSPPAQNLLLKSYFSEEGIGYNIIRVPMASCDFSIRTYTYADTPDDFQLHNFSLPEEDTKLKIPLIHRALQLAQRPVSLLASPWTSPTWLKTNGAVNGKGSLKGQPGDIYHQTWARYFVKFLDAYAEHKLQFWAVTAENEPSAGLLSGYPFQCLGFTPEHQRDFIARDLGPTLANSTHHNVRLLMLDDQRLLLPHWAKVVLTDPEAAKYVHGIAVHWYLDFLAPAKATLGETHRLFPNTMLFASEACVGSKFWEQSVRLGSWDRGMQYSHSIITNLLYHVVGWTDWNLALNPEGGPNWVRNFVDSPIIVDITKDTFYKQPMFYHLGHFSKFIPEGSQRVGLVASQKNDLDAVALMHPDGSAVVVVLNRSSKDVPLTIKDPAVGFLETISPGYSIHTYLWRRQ
In short: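 Normal human glucocerebrosidase (0.2 nM) with blue fluorogenic substrate (80 uM final) in citrate/phosphate pH 5.9 with 10mM sodium taurocholate, 0.01% tween-20; 40 min RT, NaOH/glycine stop; fluorescence Ex 365/Em 440; AC50 from a titration from 0.6 nM upwards.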

[2] = AP1 Signaling Pathway (AID 357; active = well fitted curve in either direction with a large enough effect, not every such curve was filed as active;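 also: ME-180 reporter cells stimulated with EGF at its EC50 level; % is scaled to controls: 0 for no effect and ±100 for the full control effect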); details: ME-180 AP-1-bla reporter, EGF-induced, beta-lactamase ratio, 5 h; at 7.69 µM (top of the series) unless noted
In short: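 First, ME-180 AP-1-bla cells were cultured overnight at 37 °C in low-serum Opti-MEM. Next, titrated compounds with EC50 EGF were incubated 5 hours. Finally, CCF4 was added for 2.5 hours and the 460/530 nm ratio recorded.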

[3] = NFAT Signaling Pathway (AID 444; active = well fitted curve in either direction with a large enough effect, not every such curve was filed as active;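 also: carbachol stimulus at about its EC50 of 1 µM final; % is scaled to controls: 0 for no effect and ±100 for the full control effect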); details: Jurkat NFAT-bla M1, carbachol, beta-lactamase ratio, 5 h; at 7.69 µM (top of the series) unless noted
In short: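 Read-out: CCF4 FRET ratio (460 nm/530 nm) after 1 h RT dye loading, used for %activity and AC50 from titration series. Cells: Jurkat NFAT-β-lactamase/M1 line, treated with compound plus 1 uM carbachol for 5 h, 37 °C.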

[4] = Stat Signaling Pathway (AID 446; active = well fitted curve in either direction with a large enough effect, not every such curve was filed as active;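 also: ME-180 cervical cancer cells given 40 pM IL-6 alongside compound; SIE-controlled beta-lactamase reporter measured as 460/530 nm FRET emission ratio; % is scaled to controls: 0 for no effect and ±100 for the full control effect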); details: ME-180 SIE beta-lactamase reporter, IL-6 stimulated, 5 h; at 7.69 µM (top of the series) unless noted
In short: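 Overnight-plated ME-180 cells bearing a STAT Inducible Element beta-lactamase reporter; 5 h co-exposure to compound and 40 pM IL-6; values normalized to 300 pM IL-6 and 125 nM JAK inhibitor controls.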

[5] = target: Glucocorticoid receptor (Homo sapiens) (UniProt P04150); assay: GR-GFP Redistribution (AID 450;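 active = compounds whose dose series gives a full or clear partial fitted curve of increased nuclear translocation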; also: potency is read from the fitted curve at half-maximal effect); details: U2OS GR-GFP nuclear translocation, laser cytometry, 2 h
Chain of Glucocorticoid receptor (Homo sapiens) (P04150 whole entry, looked up, the tested form may be a part): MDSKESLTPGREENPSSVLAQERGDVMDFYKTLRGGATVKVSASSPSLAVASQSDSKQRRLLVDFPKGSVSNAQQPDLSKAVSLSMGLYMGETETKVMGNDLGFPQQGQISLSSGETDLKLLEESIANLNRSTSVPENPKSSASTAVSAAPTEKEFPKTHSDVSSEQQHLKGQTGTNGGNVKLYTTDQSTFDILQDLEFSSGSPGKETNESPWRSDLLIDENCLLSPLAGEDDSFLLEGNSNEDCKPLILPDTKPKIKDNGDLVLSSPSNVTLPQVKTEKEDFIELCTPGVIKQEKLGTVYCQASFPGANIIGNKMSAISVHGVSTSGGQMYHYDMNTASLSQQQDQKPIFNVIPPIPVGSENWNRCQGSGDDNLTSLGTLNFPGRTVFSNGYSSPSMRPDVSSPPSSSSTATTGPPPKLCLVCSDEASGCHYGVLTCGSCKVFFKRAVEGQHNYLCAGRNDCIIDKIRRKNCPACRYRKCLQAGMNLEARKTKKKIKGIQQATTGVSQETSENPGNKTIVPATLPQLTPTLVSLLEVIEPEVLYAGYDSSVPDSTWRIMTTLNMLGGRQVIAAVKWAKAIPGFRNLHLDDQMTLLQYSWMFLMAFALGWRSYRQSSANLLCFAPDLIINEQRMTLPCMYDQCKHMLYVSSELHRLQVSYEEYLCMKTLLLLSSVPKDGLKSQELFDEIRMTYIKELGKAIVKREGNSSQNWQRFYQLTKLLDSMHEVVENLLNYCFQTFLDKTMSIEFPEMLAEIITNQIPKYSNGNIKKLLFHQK

[6] = target: Glucocorticoid receptor (Homo sapiens) (UniProt P04150); assay: GR-EFC Redistribution (AID 451; calls by dose curve; also: potency is read from the fitted curve at half-maximal effect); details: CHO-K1 GR-EFC translocation, beta-gal luminescence, 2 h
In short: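 Translocation of GR-ED fusion to nuclear EA restores b-gal, read by luminescence after 1 h room-temperature detection. Engineered CHO-K1 biosensor cells, 1,000/well, exposed 2 h at 37 C to titrations up to 46 uM final.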

[7] = target: Mitogen-activated protein kinase 10 (Mus musculus) (UniProt Q61831); assay: JNK3 AlphaScreen Assay (AID 530; active = well fitted curve in either direction with a large enough effect, not every such curve was filed as active;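 also: kinase came from lysate of stimulated human HepG2 cells; signal reports phosphorylation of biotinylated GST-cJun 1-79 at Ser73 with 10 µM ATP; % is scaled to controls: 0 for no effect and ±100 for the full control effect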); details: JNK3 lysate, c-Jun phosphorylation; series mostly up to 57.1 µM
In short: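 qHTS titrations with 15 min compound pre-incubation before adding ATP (10 uM final). Read-out: AlphaScreen of Ser73-phosphorylated biotin-GST-cJun using HepG2 lysate JNK3 activated by IL-1β and TNFα.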

[8] = qHTS Assay for Identification of Small Molecule Agonists for Hypoxia Response Element Signaling Pathway (AID 914; active = well fitted activation curve with a large enough effect in the signal ratio, with a control signal flat, not every such curve was filed as active; the % refers to the signal ratio; also: potency is read from the fitted curve at half-maximal effect; as to activation: % of control where 0% means no effect); details: ME-180 (cervical carcinoma) HRE-bla reporter, beta-lactamase ratio, CoCl2, 17 h; activation: hits give high values
In short: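 Compounds in a titration series were added to ME-180 reporter cells alongside an EC50 level of CoCl2. After 17 hours, beta-lactamase activity was read as the 460nm/530nm emission ratio of CCF4, giving AC50 values.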

[9] = target: Dual specificity protein kinase CLK4 (Homo sapiens) (UniProt Q9HAZ1); assay: qHTS Assay for Inhibitors of CDC-like Kinase 4 (Kinase-Glo Assay) (AID 1770); details: recombinant Clk4, Kinase-Glo ATP depletion luminescence; series mostly up to 66.7 µM; also: nearly all actives have a fitted effect of over 65% in size; also: potency is read from the fitted curve at half-maximal effect
Chain of Dual specificity protein kinase CLK4 (Homo sapiens) (Q9HAZ1 whole entry, looked up): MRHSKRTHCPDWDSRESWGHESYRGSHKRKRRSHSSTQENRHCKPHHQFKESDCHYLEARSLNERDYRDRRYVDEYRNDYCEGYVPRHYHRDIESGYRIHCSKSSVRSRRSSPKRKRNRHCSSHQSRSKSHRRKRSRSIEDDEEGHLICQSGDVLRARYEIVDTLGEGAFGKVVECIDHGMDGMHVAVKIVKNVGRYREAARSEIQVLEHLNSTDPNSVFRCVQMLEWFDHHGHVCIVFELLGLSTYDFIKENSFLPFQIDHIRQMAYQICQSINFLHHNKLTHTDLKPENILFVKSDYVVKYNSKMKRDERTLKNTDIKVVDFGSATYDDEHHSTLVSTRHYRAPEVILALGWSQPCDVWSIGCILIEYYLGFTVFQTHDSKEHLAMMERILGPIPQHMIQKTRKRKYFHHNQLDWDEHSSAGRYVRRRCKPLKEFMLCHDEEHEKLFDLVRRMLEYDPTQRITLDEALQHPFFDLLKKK
In short: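 Clk4 25 nM, RS peptide 100 uM, ATP 1 uM, pH 7.5 Tris, 10 mM MgCl2, 2.5 mM DTT; 4.5 h RT; ATP depletion read by Kinase-Glo luminescence.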

[10] = target: Dual specificity protein kinase CLK4 (Homo sapiens) (UniProt Q9HAZ1); assay: qHTS Assay for Inhibitors of CDC-like Kinase 4 (ADP-Glo Assay) (AID 1771); details: recombinant CLK4, ADP-Glo luminescence; series mostly up to 80 µM; also: nearly all actives have a fitted effect of over 70% in size; also: potency is read from the fitted curve at half-maximal effect
In short: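 Compounds are pin-transferred onto substrate mix (100 uM RS peptide, 1 uM ATP), then 25 nM Clk4 is added. After 1 hr at room temperature, ADP-Glo reagent runs 45 min, detection reagent 30 min, then luminescence is read.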

[11] = target: Dual specificity protein kinase CLK4 (Homo sapiens) (UniProt Q9HAZ1); assay: qHTS Assay for Inhibitors of CDC-like Kinase 4 (ADP-FP Assay) (AID 1795); details: Transcreener ADP fluorescence polarization; series mostly up to 50 µM; also: nearly all actives have a fitted effect of over 60% in size; also: potency is read from the fitted curve at half-maximal effect
In short: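 Kinase activity was followed as ADP output, converted from fluorescence polarization with a calibration curve. Reactions ran one hour at low ATP (1 uM) with RS peptide substrate.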

[12] = target: Ubiquitin carboxyl-terminal hydrolase 1 (Homo sapiens) (UniProt O94782); assay: Inhibitors of USP1/UAF1: Pilot qHTS (AID 504865); details: purified USP1/UAF1, Ub-rhodamine cleavage fluorescence; series mostly up to 54.9 µM; also: nearly all actives have a fitted effect of over 35% in size; also: potency is read from the fitted curve at half-maximal effect
Chain of Ubiquitin carboxyl-terminal hydrolase 1 (Homo sapiens) (O94782 whole entry, looked up): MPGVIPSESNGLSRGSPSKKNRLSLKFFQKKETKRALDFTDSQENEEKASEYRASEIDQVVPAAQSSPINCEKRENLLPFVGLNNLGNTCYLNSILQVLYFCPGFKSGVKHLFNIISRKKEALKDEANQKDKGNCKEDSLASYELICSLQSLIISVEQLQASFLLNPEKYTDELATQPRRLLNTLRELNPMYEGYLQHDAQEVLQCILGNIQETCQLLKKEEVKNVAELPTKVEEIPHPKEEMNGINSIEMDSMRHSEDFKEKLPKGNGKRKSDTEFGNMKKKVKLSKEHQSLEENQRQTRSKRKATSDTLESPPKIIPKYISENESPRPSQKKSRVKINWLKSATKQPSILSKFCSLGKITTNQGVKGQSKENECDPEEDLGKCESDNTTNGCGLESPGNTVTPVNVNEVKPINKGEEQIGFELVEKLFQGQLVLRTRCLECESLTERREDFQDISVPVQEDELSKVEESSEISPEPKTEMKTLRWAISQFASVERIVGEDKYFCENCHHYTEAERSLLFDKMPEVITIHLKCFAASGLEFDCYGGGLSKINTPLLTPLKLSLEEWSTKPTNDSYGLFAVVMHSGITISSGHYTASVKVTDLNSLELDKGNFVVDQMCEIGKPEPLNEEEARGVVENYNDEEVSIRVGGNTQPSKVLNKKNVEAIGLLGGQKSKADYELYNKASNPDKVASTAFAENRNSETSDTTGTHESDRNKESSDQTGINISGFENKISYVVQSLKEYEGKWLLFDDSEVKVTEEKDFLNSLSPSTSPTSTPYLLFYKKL
In short: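 Enzyme-free wells gave the negative control, while test wells held 1nM USP1/UAF1 preincubated with compound for 15 min at room temperature. Ub-Rho at 150nM final started the reaction, and fluorescence at 480/540 nm was recorded kinetically.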

[13] = Primary qHTS for small molecule stabilizers of the endoplasmic reticulum resident proteome: Secreted ER Calcium Modulated Protein (SERCaMP) assay (AID 1508630); details: SH-SY5Y GLuc-SERCaMP (Gaussia luciferase released on ER calcium loss) secretion, thapsigargin, luminescence; series mostly up to 38.4 µM; also: % is scaled to controls: 0 for no effect and ±100 for the full control effect
In short: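 The SH-SY5Y reporter protocol was run at 3 concentrations up to 38.3 uM (primary) or 11 concentrations (follow-up): 16 h compound, 100 nM thapsigargin for 4 h, then extracellular luciferase luminescence.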

[14] = target: 3',5'-cyclic-AMP phosphodiesterase 4B (Homo sapiens) (UniProt Q07343); assay: qHTS Assay for Inhibitors of PDE-IV (AID 607; active = well fitted activation curve with a large enough effect in the main read-out, with a control signal flat, not every such curve was filed as active; also: % of control where 0% means no effect); details: HEK293 ACTOne CNG channel cells, membrane potential fluorescence; series mostly up to 22.9 µM
Chain of 3',5'-cyclic-AMP phosphodiesterase 4B (Homo sapiens) (Q07343 whole entry, looked up): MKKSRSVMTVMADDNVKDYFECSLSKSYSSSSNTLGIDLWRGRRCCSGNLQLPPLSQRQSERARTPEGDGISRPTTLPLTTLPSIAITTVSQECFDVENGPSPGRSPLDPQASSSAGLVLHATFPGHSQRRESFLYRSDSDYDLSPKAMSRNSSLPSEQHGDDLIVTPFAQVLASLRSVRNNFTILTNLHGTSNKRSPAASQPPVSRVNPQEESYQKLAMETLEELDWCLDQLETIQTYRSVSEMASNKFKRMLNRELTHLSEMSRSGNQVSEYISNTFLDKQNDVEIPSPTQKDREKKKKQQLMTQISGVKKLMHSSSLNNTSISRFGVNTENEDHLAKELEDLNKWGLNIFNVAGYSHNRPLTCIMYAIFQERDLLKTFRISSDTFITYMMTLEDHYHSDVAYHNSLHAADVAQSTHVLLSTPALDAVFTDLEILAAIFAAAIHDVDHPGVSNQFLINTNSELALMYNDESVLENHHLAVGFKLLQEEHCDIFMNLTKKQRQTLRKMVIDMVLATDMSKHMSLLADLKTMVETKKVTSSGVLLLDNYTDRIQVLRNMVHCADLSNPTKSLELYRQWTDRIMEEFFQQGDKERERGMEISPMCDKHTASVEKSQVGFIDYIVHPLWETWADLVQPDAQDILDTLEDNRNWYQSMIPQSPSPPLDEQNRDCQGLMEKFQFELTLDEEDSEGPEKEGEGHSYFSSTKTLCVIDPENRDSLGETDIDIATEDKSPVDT
In short: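 Live HEK293 cells with a modified cyclic nucleotide-gated (CNG) channel report intracellular cAMP via membrane-potential dye fluorescence (ex 535/em 590 nm). Endogenous PDE-IV was targeted. Compounds were tested at up to 22.9 uM final; RO 20-1724 100 uM served as control.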

[15] = target: Cytochrome P450 3A4 (Homo sapiens) (UniProt P08684); assay: qHTS Assay for Activators of Cytochrome P450 3A4 (AID 885); details: recombinant CYP3A4, Luciferin-PPXE luminescence, 60 min; series mostly up to 57.1 µM; also: nearly all actives have a fitted effect of over 65% in size
Chain of Cytochrome P450 3A4 (Homo sapiens) (P08684 whole entry, looked up): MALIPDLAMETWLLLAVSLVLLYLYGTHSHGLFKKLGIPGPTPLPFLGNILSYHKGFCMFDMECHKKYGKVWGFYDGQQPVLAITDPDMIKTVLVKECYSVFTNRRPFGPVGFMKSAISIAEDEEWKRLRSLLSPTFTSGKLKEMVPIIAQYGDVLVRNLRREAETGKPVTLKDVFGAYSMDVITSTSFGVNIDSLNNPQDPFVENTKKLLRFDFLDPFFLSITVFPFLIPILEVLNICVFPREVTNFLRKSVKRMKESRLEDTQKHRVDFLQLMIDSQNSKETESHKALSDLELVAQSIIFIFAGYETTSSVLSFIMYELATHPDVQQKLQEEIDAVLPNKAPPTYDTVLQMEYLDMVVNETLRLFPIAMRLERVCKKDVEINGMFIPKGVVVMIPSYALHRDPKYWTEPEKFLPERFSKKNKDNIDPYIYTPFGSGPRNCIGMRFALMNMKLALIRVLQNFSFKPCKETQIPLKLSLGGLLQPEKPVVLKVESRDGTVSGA
In short: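 Using 20nM recombinant human CYP3A4 in potassium phosphate (200mM), substrate Luciferin-PPXE at 25uM, luminescent luciferin detection followed a 60-min RT NADPH reaction; data scaled to 57 uM ketoconazole.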

[16] = target: Cytochrome P450 2C9 (Homo sapiens) (UniProt P11712); assay: qHTS Assay for Inhibitors and Substrates of Cytochrome P450 2C9 (AID 883); details: recombinant CYP2C9, luciferin-H luminescence, 60 min; series mostly up to 57.1 µM; also: % is scaled to controls: 0 for no effect and ±100 for the full control effect; nearly all actives have a fitted effect of over 60% in size
Chain of Cytochrome P450 2C9 (Homo sapiens) (P11712 whole entry, looked up): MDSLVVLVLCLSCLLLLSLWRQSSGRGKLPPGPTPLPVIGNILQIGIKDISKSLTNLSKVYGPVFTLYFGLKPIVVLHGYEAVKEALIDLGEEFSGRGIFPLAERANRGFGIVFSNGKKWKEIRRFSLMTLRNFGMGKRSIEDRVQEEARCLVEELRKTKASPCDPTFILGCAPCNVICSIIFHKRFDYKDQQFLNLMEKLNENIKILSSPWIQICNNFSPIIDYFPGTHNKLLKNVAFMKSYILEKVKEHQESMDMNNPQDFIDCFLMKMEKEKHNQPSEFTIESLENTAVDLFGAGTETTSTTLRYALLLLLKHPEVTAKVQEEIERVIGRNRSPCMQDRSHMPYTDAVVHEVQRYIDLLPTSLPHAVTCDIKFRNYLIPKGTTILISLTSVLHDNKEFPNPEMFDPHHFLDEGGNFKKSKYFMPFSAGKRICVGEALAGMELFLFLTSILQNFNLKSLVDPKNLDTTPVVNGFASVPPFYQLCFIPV
In short: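 Luminescent read-out of deoxyluciferin hydroxylation, normalized to 57uM sulphaphenazole (AC100). Reaction: 10nM enzyme, 100uM Luciferin-H (equal to KM), 25mM KPO4, 10 min compound preincubation, then 60 min with NADPH regeneration, both at 37C.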

[17] = target: Cytochrome P450 3A4 (Homo sapiens) (UniProt P08684); assay: qHTS Assay for Inhibitors and Substrates of Cytochrome P450 3A4 (AID 884); details: recombinant CYP3A4, Luciferin-PPXE luminescence; series mostly up to 57.1 µM; also: potency is read from the fitted curve at half-maximal effect; nearly all actives have a fitted effect of over 50% in size
In short: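 Luminescent readout of luciferin produced by CYP3A4 (20 nM) dealkylation of Luciferin-PPXE, 25 uM (its KM). NADPH-driven reaction ran 60 min at RT after 10 min compound preincubation; data scaled to 57 uM ketoconazole as 100% inhibition.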

[18] = target: Cytochrome P450 2C19 (Homo sapiens) (UniProt P33261); assay: qHTS Assay for Inhibitors and Substrates of Cytochrome P450 2C19 (AID 899); details: recombinant CYP2C19, luciferin-H EGE luminescence; series mostly up to 57.1 µM; also: potency is read from the fitted curve at half-maximal effect; nearly all actives have a fitted effect of over 60% in size
Chain of Cytochrome P450 2C19 (Homo sapiens) (P33261 whole entry, looked up): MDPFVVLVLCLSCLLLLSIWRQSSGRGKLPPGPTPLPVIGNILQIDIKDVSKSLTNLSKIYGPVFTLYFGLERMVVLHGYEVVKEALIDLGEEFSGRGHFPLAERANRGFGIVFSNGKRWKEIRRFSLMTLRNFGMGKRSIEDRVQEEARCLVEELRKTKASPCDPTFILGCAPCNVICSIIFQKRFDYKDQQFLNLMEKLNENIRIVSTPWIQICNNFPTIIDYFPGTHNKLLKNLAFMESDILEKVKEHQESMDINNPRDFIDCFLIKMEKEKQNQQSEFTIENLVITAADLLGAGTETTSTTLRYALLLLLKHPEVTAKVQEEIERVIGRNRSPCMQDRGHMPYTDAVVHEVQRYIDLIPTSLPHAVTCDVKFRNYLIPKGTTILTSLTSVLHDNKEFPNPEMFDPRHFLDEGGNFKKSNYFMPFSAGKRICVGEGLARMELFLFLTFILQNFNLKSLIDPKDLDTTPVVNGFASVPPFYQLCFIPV
In short: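 Luminescence readout of luciferin formed from 10uM Luciferin-H EGE (KM level) by 5 nM CYP2C19 in 50mM KPO4. 60 min NADPH-driven reaction at 37C after 10 min compound preincubation; data scaled to 57uM ketoconazole inhibition.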

Row | Compound | Potency [1] [µM] | activity change, negative = inhibition [2] [%] | activity change, negative = inhibition [3] [%] | activity, negative = inhibition [4] [%] | Potency [5] [µM] | Potency [6] [µM] | Potency [7] | activation [8] [%] | Potency [9] | Potency [10] | Potency [11] | Potency [12] | outcome [13] | Potency [14] | Potency [15] | Potency [16] | Potency [8] | Potency [17] | Potency [18]
1 | CN1CCN(c2cc(-c3ccccc3Cl)ncn2)CC1 | > 11.4 | -6.42 | 3.06 | -1.39 | > 46 | > 46 | inactive | 18 | inactive | inactive | inactive | inactive | inactive |  |  |  |  |  | 
2 | COc1ncc2nc(-c3ccc(Cl)cc3)c(=O)n(C)c2n1 | > 11.4 | -10.2 | 8.73 | 1.71 | > 9.22 | > 46 | inactive |  | inactive | inactive | inactive | inactive | inactive | inactive | inactive |  |  |  | 
3 | N#Cc1cccc(-c2nc3cnc(N4CCOCC4)nc3n(Cc3ccc(F)cc3)c2=O)c1 | > 11.4 | -7.31 | 27.2 | 13.2 | > 9.22 | > 46 | inactive |  | inactive | inactive | inactive | inactive | inactive | inactive |  | inactive |  |  | 
4 | Cn1c(=O)c(CCc2ccccc2)nc2cnc(N3CCOCC3)nc21 | > 11.4 | -10.6 | 10.9 | 1.67 | > 9.22 | > 46 | inactive |  | inactive | inactive | inactive | inactive | inactive | inactive |  |  |  |  | 
5 | COc1ncc2nc(-c3ccccc3)c(=O)n(CCC#N)c2n1 | > 11.4 | -23.7 | -5.79 | -14.9 | > 9.22 | > 46 | inactive |  | inactive | inactive | inactive | inactive | inactive | inactive |  |  |  |  | 
6 | COc1ccc(-c2nc3cnc(N4CCOCC4)nc3n(Cc3cccc(OC)c3)c2=O)cc1 | > 11.4 | 18.4 | 18.6 |  | > 9.22 | > 46 | inactive |  | inactive | inactive | inactive | inactive | inactive | inactive |  |  |  |  | 
7 | COCCNc1nc(-c2ccoc2)nc2ccccc12 | > 11.4 | 1.3 | -13.7 | 8.88 | > 46 | > 46 | inactive |  | inactive | inactive | inactive | inactive | inactive |  | inactive |  |  |  | 
8 | COc1ncc2nc(-c3cn(C)c4ccccc34)c(=O)n(CCc3ccccc3)c2n1 | > 11.4 | 24.3 | -1.31 |  | > 9.22 | > 46 |  |  | inactive | inactive | inactive | inactive | inactive |  |  |  | 1 µM (active) |  | 
9 | COc1ccccc1CNc1nc(-c2ccccc2OC)nc2ccccc12 | > 11.4 | 6.17 | -24.7 | -10.4 | > 46 | > 46 | inactive |  | inactive | inactive | inactive |  | inactive |  |  |  |  |  | 
10 | O=c1c(-c2cccs2)nc2cnc(Oc3ccccc3)nc2n1Cc1cccs1 | > 11.4 | -14 | 1.21 | 1.3 | > 9.22 |  | inactive | 9.14 | inactive | inactive | inactive |  | inactive | inactive | inactive |  |  |  | 
11 | COc1cccc(Cn2c(=O)c(-c3cc(F)cc(F)c3)nc3cncnc32)c1 | > 11.4 | 0.277 | 0.731 |  | > 9.22 | > 46 |  |  | inactive | inactive | inactive | inactive | inactive |  |  |  |  |  | 
12 | COCCn1c(=O)c(C)nc2cnc(OC)nc21 | > 11.4 | -9.91 | 5.14 | -16.1 | > 9.22 | > 46 | inactive |  | inactive | inactive | inactive | inactive | inactive | inactive | inactive |  |  |  | 
13 | Cc1cnc(CNc2ncncc2-c2cccc(NS(C)(=O)=O)c2)cn1 | > 11.4 | 3.85 | -0.565 | 13.1 | > 46 | > 46 | inactive |  | inactive | inactive | inactive | inactive | inactive | inactive | inactive |  |  | 3.16 µM (active) | 
14 | c1cn(-c2cc(-c3ccc4c(c3)OCO4)ncn2)cn1 | > 11.4 | 13.6 |  | 6.1 | > 46 | > 46 | inactive |  | 3.16 µM (active) | 2.82 µM (active) | 2 µM (active) | 17.8 µM (active) | inactive | inactive |  |  |  |  | 
15 | COc1cccc(Nc2ncc3nc(-c4ccc(Cl)cc4)c(=O)n(C[C@H]4CCCO4)c3n2)c1 | > 11.4 | -20.5 | 2.35 | 4.74 | > 9.22 | > 46 | inactive |  | inactive | inactive | inactive |  | inactive | inactive | inactive |  |  |  | 
16 | COc1ccc2[nH]cc(CCNc3ccnc(-c4cccc(C#N)c4)n3)c2c1 | > 11.4 | -12.9 | 23.2 | -8.5 | > 46 | > 46 | inactive |  | 12.6 µM (active) | 12.6 µM (active) | 8.91 µM (active) | inactive | inactive | inactive |  |  |  |  | 
17 | COc1ccccc1-c1cc(N(C)Cc2ccco2)ncn1 | > 11.4 | 28.4 | -15.8 |  | > 46 | > 46 | inactive |  | 28.2 µM (active) | 35.5 µM (active) | inactive | inactive | inactive | inactive |  |  |  |  | 3.98 µM (active)
18 | CCNc1ncc2nc(-c3ccc(F)cc3)c(=O)n(CCc3ccccc3)c2n1 | > 11.4 | 12.6 | -12.8 |  | > 9.22 | > 46 | inactive |  | inactive | inactive | inactive | inactive | inactive |  |  |  | 0.398 µM (active) |  | 
